# In PubChem BioAssay AID720504 (National Center for Advancing Translational Sciences (NCATS), 2013):
# The whole screen tested about 360,000 compounds, of which about 10,000 (2.8%) were called active. Not shown: some 4% with an inconclusive outcome. Calls come from the whole dose curve; as a rule, active = well fitted inhibition curve with a large enough effect; inconclusive = small, poorly fitted or top-dose-only effect; inactive = flat fitted curve, though single readings scatter. Shown is part of a subset that was picked to be rich in actives.
# Biological target: Serine/threonine-protein kinase PLK1 (Homo sapiens) (UniProt P53350)
# Experiment: qHTS for Inhibitors of PLK1-PDB (polo-like kinase 1 - polo-box domain): Primary Screen; note: nearly all actives have a fitted effect of over 65% in size; for max response, negative = inhibition: series mostly up to about 57 µM
# Conditions: Plk1 PBD binding of FITC phosphopeptide, fluorescence polarization
# % is set by controls: 0 for no effect and ±100 for the full control effect; potency is the fitted concentration of half-maximal effect.
# Sequence of Serine/threonine-protein kinase PLK1 (Homo sapiens) (P53350 whole entry, looked up, the tested form may be a part): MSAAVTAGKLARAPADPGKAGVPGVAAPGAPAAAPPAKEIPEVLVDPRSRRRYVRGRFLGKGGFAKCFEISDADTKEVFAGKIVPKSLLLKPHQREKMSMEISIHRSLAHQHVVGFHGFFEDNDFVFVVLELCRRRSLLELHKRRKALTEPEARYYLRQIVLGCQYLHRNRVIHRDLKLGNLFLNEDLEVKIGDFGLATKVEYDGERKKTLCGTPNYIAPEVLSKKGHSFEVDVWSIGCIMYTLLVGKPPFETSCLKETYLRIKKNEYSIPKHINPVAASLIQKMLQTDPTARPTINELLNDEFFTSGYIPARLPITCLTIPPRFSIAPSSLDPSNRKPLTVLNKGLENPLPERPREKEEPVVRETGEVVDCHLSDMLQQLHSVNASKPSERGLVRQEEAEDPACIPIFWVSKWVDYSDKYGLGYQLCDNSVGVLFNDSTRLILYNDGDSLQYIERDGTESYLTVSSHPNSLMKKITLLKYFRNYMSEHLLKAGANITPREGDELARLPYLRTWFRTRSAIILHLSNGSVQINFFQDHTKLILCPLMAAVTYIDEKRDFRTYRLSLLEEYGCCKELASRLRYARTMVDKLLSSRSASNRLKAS
SMILES,"max response, negative = inhibition",Potency
Cc1ccc(S(=O)(=O)N2CCN(CC(=O)N/N=C/c3ccc(Br)s3)CC2)cc1,-1.96% (inactive),
COC(=O)[C@@]1(Sc2ccc(C)cc2)CC(=O)N(c2cccc(SC)c2)[C@@H]1c1ccccc1,-14.8% (inactive),
COCCNC(=O)Nc1ccc2nc(-c3ccco3)c(-c3ccco3)nc2c1,,21.2 µM (active)
CCCC(=O)N1CCc2[nH]c3ccccc3c2C1,,26.7 µM (active)
O=C1Nc2ccc(Br)cc2/C1=N/N=C/C1=C(N2CCOCC2)C(=C\c2ccccc2)/CC1,-6.57% (inactive),
CCc1ccccc1S(=O)(=O)Cc1ccc(C(=O)NCCc2ccccc2)o1,,26.7 µM (active)
COc1ccccc1-n1c(=S)[nH]c2c(sc(=S)n2-c2ccc(C)cc2C)c1=O,,6.7 µM (active)
CC1(C(=O)Nc2ccccc2Br)CCN1C(=O)CC1CC1 (stereo unspecified),-11.1% (inactive),
CC(C)(C)C(=O)c1c(N)[nH]c(C(=O)c2ccccc2)c1-c1ccc(F)cc1,2.51% (inactive),
NC(=O)c1c(NC(=O)CSc2nnc(-c3ccco3)n2N)sc2c1CCCC2,,15 µM (active)
CCNC(=O)C1(C)CCN(C(=O)c2ccccc2)C1 (stereo unspecified),-1.07% (inactive),
CCCNC(=O)c1cc(C2CCCCN2S(=O)(=O)c2cn(C)cn2)on1 (stereo unspecified),-4.21% (inactive),
COc1ccc(-c2cc(NC=O)c3ncc(-c4cccc(C(=O)N(C)C)c4)n3c2)c(OC)c1,-16.4% (inactive),
CC(C)N(C(=O)CN1CCN(S(=O)(=O)c2ccc(Br)s2)CC1)C(C)C,1% (inactive),
CCCCOCCCNC(=O)C[C@@H]1C[C@@]2(C(=O)OCC)CCCC=C2N(CCC2=CCCCC2)C1=O,4% (inactive),
C=CCn1c(SCc2ccccc2)nc2c1c(=O)[nH]c(=O)n2C,,26.7 µM (active)
O=c1[nH]c2ccccc2n1C1CCN(CCOc2ccccc2)CC1,0.342% (inactive),
Cn1c(=O)c2cc(NC(=O)NCCc3cccs3)ccc2n1Cc1cccc(C(F)(F)F)c1,-2.39% (inactive),
CC1=NN(C(=O)c2ccccc2Br)C(O)(c2cccnc2)C1 (stereo unspecified),-6.62% (inactive),
Cc1cc(C)cc(NC(=O)CN2C(=O)c3ccccc3C2=O)c1,-3.07% (inactive),
CC(=O)Nc1cc(-c2ccccc2F)cn2c(-c3cccc(C(F)(F)F)c3)cnc12,-1.88% (inactive),
Cc1cc2nc(-c3ccc(F)cc3)c(Cc3ccsc3)n2c(C)c1Br,-4.34% (inactive),

SMILES,"max response, negative = inhibition",Potency
c1ccc(Cc2ccc(OCCn3ccnc3)cc2)cc1,4.09% (inactive),
CCN(CC)S(=O)(=O)c1ccc(N(C)Cc2cccc(OC)c2OC)nc1,-1.33% (inactive),
COc1ccccc1-c1cc2nc(NCc3cccc(Cl)c3)ccn2n1,-9.83% (inactive),
CN1CCn2cnc(C(=O)NCC(=O)OC(C)(C)C)c2C1=O,-1.56% (inactive),
CCc1nc2c(=O)[nH]cnc2o1,-1.77% (inactive),
O=[N+]([O-])c1c(NCCO)cc(Sc2nc3ccccc3s2)c2nonc12,,1.68 µM (active)
C/C(COc1ccccc1)=N\NC(=O)c1nnn(-c2nonc2N)c1-c1ccc(C)cc1,-7.46% (inactive),
CCOC(=O)[C@]12CCCC=C1N(Cc1ccc(Cl)cc1Cl)C(=O)[C@H](CC(=O)N1CCCCC1)C2,-4.73% (inactive),
CCn1c(CC(=O)Nc2ccc(C)cc2)nnc1SCC(=O)Nc1nc(C)cs1,,26.7 µM (active)
O=C(O)C(=Cc1ccc([N+](=O)[O-])cc1)CCc1ccccc1,-6.74% (inactive),
CCCNC(=O)C1CC(=O)N(c2ccc(OCc3ccccc3)cc2)C1 (stereo unspecified),3.86% (inactive),
COc1cccc(Nc2nnc(SCC(=O)N3CC(=O)Nc4ccccc43)s2)c1,,26.7 µM (active)
Cc1c(C(=O)NCC2CC2)sc(=O)n1Cc1cccc(F)c1,3.08% (inactive),
CCOC(=O)N1CCN(C(=O)C2CC(c3ccc(F)cc3)=NO2)CC1 (stereo unspecified),-12.9% (inactive),
Nc1nc(SCC(=O)NNc2c(Cl)cc(Cl)cc2Cl)n[nH]1,,18.9 µM (active)
CC1(C(=O)NS(=O)(=O)c2cccc(OC(F)F)c2)CCN1C(=O)COc1ccc(Cl)cc1 (stereo unspecified),3.32% (inactive),
CCc1ccc(N(C(=O)c2csnn2)C(C(=O)NC2CCCCC2)c2ccncc2)cc1 (stereo unspecified),-3.61% (inactive),
CC1=C(C(=O)N(C)C)CC(CC(=O)NCCc2ccccn2)C(=O)N1CCC1=CCCCC1 (stereo unspecified),-5.19% (inactive),
CCCCc1ccc(S(=O)(=O)NC(=O)C2(C)CCN2C(=O)c2c(C)noc2C)cc1 (stereo unspecified),-12% (inactive),
COCCCNC(=O)c1cccc2c(-c3ccc(O)c(OC)c3)coc12,-12.1% (inactive),
COc1cccc(-c2ccc3c(c2)N(Cc2ccccc2OC)C(=O)C(C)S3)c1 (stereo unspecified),0.113% (inactive),
C[C@@H](NC(=O)OC(C)(C)C)c1nnc(S(=O)(=O)Cc2ccccc2)o1,,13.4 µM (active)

SMILES,"max response, negative = inhibition",Potency
CCC(C)C(CO)NC(=O)/C=C/[C@H]1O[C@@H](n2cnc3c(NC(=O)c4ccccc4)ncnc32)[C@H](O)[C@@H]1O (stereo partly specified),-12% (inactive),
Cc1[nH]c2ccccc2c1C(=O)CN1CCCC(C)C1 (stereo unspecified),-2.14% (inactive),
COc1cccc(-c2cnc3c(NC(C)=O)cc(-c4cccc(NC(C)=O)c4)cn23)c1,-1.26% (inactive),
COc1ccc(C(NC(=O)C2CCN(CCCc3ccccc3)CC2)c2cccs2)cc1 (stereo unspecified),-15.3% (inactive),
O=C(Nc1ccccc1[N+](=O)[O-])C1C(c2ccccc2)=C1c1ccccc1,0.94% (inactive),
CCCCNC(=O)OC1CC2CC1[C@H]1CCCCN1C2=O (stereo partly specified),-1.73% (inactive),
CC1(C(=O)NCc2ccc3c(c2)OCO3)CCN1CCc1ccccc1 (stereo unspecified),2.52% (inactive),
CC(=O)Nc1ccc(S(=O)(=O)NCCc2ccccc2)cc1,0.463% (inactive),
Cc1snc(SCc2c(F)cccc2Cl)c1C#N,-3.96% (inactive),
O=C(C(=O)N1CCC(c2ccccc2)CC1)c1ccccc1,3.91% (inactive),
O=C(O)c1ccccc1N=N/C(=N/Nc1cc(S(=O)(=O)O)ccc1O)c1ccccc1,,16.8 µM (active)
Cc1cccc(C)c1NC(=O)C(c1cccc(F)c1)N1CCN(C)CC1 (stereo unspecified),-7.61% (inactive),
Cc1c(C)c2cc3c4c(oc3c(C)c2oc1=O)CCCC4,-0.836% (inactive),
CN(Cc1ccccc1F)c1cc2c(c3c1ccn3C)C1CCC2O1 (stereo unspecified),-4.37% (inactive),
O=C(NCc1ccc(F)cc1)c1cc(C2CCCCN2C(=O)c2ccccn2)on1 (stereo unspecified),-4.01% (inactive),
CCCCCNC(=O)C(c1ccc(OC)cc1)n1c(=O)c(-c2ccccc2)nc2ccccc21 (stereo unspecified),-10.5% (inactive),
CC1(C(=O)O)CCN1C(=O)/C=C/c1ccccc1 (stereo unspecified),-4.73% (inactive),
COc1ccc(C(=O)NCc2nnc(SCC(=O)NC3=NCCS3)n2C)cc1,-0.0324% (inactive),
Fc1ccc(Nc2nnns2)cc1,,13.4 µM (active)
Cc1cccc(C(=O)OCC(=O)Nc2sccc2C(N)=O)c1C,4.89% (inactive),
COc1ccc(OC)c(CNC(=O)Cn2nc(C)c3c(C)n(-c4ccc(C)cc4)nc3c2=O)c1,,26.7 µM (active)
Cc1ccc(SCC(=O)N2CCN(c3ccc(F)cc3)CC2)cc1,4.7% (inactive),

SMILES,"max response, negative = inhibition",Potency
CCOc1ccc(NS(=O)(=O)c2ccc(C)c(C(N)=O)c2)cc1,1.44% (inactive),
O=S1(=O)CC(N2CCN(CCO)CC2)CN1C1CCCC1 (stereo unspecified),3.7% (inactive),
COc1ccc(-c2[nH][nH]c(=O)c2NC(=O)c2ccc([N+](=O)[O-])cc2)cc1,-12.4% (inactive),
CCn1c(=S)sc2c(=O)n(CC(=O)Nc3cccc(Br)c3)c(C)nc21,5.75% (inactive),
NS(=O)(=O)c1ccc(NC(=S)NNC(=O)c2cccs2)cc1,,29.9 µM (active)
C#Cc1ccc(NC(=O)C2(C)CCN2C(=O)Cc2ccc(-c3ccccc3)cc2)cc1 (stereo unspecified),7.1% (inactive),
COc1ccc(NC(=O)N(C)C[C@H]2Oc3ccc(NC(=O)C4CC4)cc3C(=O)N([C@H](C)CO)C[C@@H]2C)cc1,-15.8% (inactive),
CN(C(=O)COC(=O)Cc1ccccc1[N+](=O)[O-])C1CCS(=O)(=O)C1 (stereo unspecified),1.07% (inactive),
Cc1ccc(OC(=O)CCC(=O)Nc2ccc(Br)cc2)cc1,-3.3% (inactive),
CSc1ccccc1NC(=O)CN(C)CC(=O)Nc1ccc(Cl)cc1[N+](=O)[O-],-4.66% (inactive),
COc1ccc(CCNC(=O)COC(=O)c2cc(=O)c3ccccc3o2)cc1,-2.93% (inactive),
C[C@@H]1CCCCO[C@H](CN(C)Cc2ccccc2)[C@@H](C)CN([C@H](C)CO)C(=O)c2cc(NS(=O)(=O)c3ccc(Cl)cc3)ccc2O1,-7.57% (inactive),
COc1ccc(NC(=O)Cn2ncn3c(cc4ccccc43)c2=O)c(OC)c1OC,-11.6% (inactive),
O=C(NCCCCO)C(F)(F)C(F)(F)C(F)(F)C(=O)NCCCCO,,18.9 µM (active)
Cc1ccc(NC(=O)CCNS(=O)(=O)c2ccc3c(c2)oc(=O)n3C)cc1C,0.556% (inactive),
O=C(Cn1cnc2c(OCc3ccccc3)ncnc21)NCc1nc2ccccc2[nH]1,,21.2 µM (active)
O=C(NNC(=O)c1ccccc1[N+](=O)[O-])Nc1ccccc1C(F)(F)F,-9.97% (inactive),
Cc1nc(Cl)c(C#N)c2c1CCCC2,-17.7% (inactive),
CCC(=O)Nc1sc(C(=O)Nc2ccccc2)c(C)c1C(=O)OC,-13% (inactive),
COCOCCn1cc(CN2CCS(=O)(=O)N(Cc3ccc(-c4cccc(N(C)C)c4)cc3)C(CC(C)C)C2=O)nn1 (stereo unspecified),-14.2% (inactive),
